Rows were chosen to be rich in hits. Some 2% of all compounds tested hit in one or more screens of this group.
Gli-Sufu block: blocks Gli-Sufu signaling in a luciferase reporter. Sufu-KO-LIGHT fibroblasts, Gli luciferase reporter luminescence. inhibition, % at 5 µM. 340,000 tested, 0.74% active. AID 588413;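 active = inhibition above about 55%, limit read from the data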;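 note: 0% = DMSO-treated cells and 100% = wells with medium but no cells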
GalR3 antagonist: antagonists of human GalR3; HEK293 GalR3-CNG cAMP membrane potential fluorescence; galR3 body fused to GalR1 C-terminus; inhibition, % at 3 µM; 360,000 tested, 0.44% active;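 active = inhibition above the screen-wide average plus 3 SD, cut at about 13% in these data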;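 note: forskolin and galanin both at EC90 stimulate the cells; cAMP rise reported by CNG channel membrane potential dye signal; 0% = forskolin plus galanin with DMSO and 100% = forskolin alone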
Jurkat NFkB inh: inhibitors of the PMA/ionomycin-induced NF-kB reporter in Jurkat cells | PMA/ionomycin-induced NF-kB luciferase reporter, luminescence | inhibition, % at 4 µM | 330,000 tested, 0.53% active | AID 435003; in the data active = inhibition above about 50%
COUP-TFII inh: blocks human COUP-TFII nuclear receptor; HEK293T NGFI-A luciferase reporter, luminescence; inhibition, % at 8.6 µM; 370,000 tested, 0.7% active;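 active = inhibition above a per-plate cutoff, mean inhibition of test wells between control levels plus 3 SD, cut at about 38% in these data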;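 note: cells cotransfected with COUP-TFII expression vector driving the NGFI-A reporter; 0% = median of COUP-TF2 test wells and 100% = reporter-only cells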
Target sequence (P24468 whole entry, looked up): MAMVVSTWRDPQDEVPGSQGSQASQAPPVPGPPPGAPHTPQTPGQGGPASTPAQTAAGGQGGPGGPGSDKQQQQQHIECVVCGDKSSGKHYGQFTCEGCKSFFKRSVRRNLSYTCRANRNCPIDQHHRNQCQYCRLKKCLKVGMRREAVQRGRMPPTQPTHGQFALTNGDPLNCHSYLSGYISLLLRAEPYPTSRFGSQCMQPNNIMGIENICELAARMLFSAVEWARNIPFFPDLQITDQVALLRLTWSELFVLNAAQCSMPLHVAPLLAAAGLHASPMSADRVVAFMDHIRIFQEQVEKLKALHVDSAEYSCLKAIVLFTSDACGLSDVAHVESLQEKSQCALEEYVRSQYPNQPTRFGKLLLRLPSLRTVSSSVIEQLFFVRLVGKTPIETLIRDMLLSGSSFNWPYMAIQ
697 NFkB inh: inhibitors of the PMA/ionomycin-induced NF-kB reporter in 697 B cells. 697 B-cell NF-kB luciferase reporter, 16 h. inhibition, % at 4 µM. 330,000 tested, 0.33% active; in the data active = inhibition above about 35%
Jurkat NFkB conf: lowers PMA/ionomycin-induced NF-kB signal in Jurkat cells | Jurkat NF-kB luciferase, 16 h | AID 435020 | inhibition, % at 4 µM | 2,700 tested, 27% active | shares compounds with Jurkat NFkB inh;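 active = inhibition reaching about 45% at 4 µM in either replicate, limit read from the data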;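 note: plate controls were PMA/ionomycin stimulated DMSO wells for no effect and unstimulated DMSO wells for full effect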
697 NFkB conf: inhibitors of the PMA/ionomycin-induced NF-kB reporter in 697 B cells, retest | 697 B-cell NF-kB luciferase, 16 h | shares compounds with 697 NFkB inh | 2,000 tested, 35% active | inhibition, % at 4 µM; in the data active = inhibition mostly above about 28%, no sharp cut-off; inactive = mostly below about 22%
Starred values were filed as active, the others as inactive; i = inactive; · = no result shown.

SMILES	Gli-Sufu block	GalR3 antagonist	Jurkat NFkB inh	COUP-TFII inh	697 NFkB inh	Jurkat NFkB conf	697 NFkB conf
CCc1ccc(-c2nc(CS(=O)CC(=O)NCc3ccco3)c(C)o2)cc1 (stereo not given)	18	-10	51*	32	36*	56*	35*
CCOc1ccc(NC(=O)Nc2cccc(C(=O)O)c2)cc1	-32	-5	82*	-23	81*	80*	77*
COc1cccc(C(=O)Nc2nc3ccccc3s2)c1	-101	-11	-176	-33	-331	-132	-309
Clc1cccc(-c2cc3nc4c(c(NCc5ccco5)n3n2)CCCC4)c1	-12	-1	-111	-32	-327	·	-347
CCc1cc(C(=O)N2CCc3c([nH]c4ccccc34)C2c2ccc(OC)cc2F)no1 (stereo not given)	-2	-8	-2	-71	i	·	-48
CCOC(=O)[C@]12CCCC3=C1N(CCC3)C(=O)[C@@H](CC(=O)NCc1ccc(OC)c(OC)c1)C2	·	·	·	5	·	·	·
O=C(OC12CCCN(C1)/C(=C/c1ccccc1)C2)C1CCCCC1 (stereo not given)	·	·	·	0	·	·	·
O=C(Nc1ccc2ccccc2n1)c1ccccc1Cl	-105	-10	-107	-37	-287	·	-255
O=C(NCc1ccncc1)C(=O)N/N=C/c1ccc(OCc2ccccc2)cc1	4	3	-63	4	15	·	·
CCc1ccc(NC(=O)c2cnn(-c3ccccc3)c2C)cc1	-136	-11	-215	-57	-293	-145	-298
COc1ccc2[nH]c3c(c2c1)CCn1c-3nc2ccccc2c1=O	-113	·	-181	·	-488	-127	-318
O=C(/C=C/Nc1ccc(F)cc1F)c1ccc(Br)cc1	-106	-5	-167	-50	-255	-30	-62
C=CCNc1ncnc2c1cnn2-c1ccc(Cl)cc1	-113	-2	-157	-62	-223	-143	·
CCCCCCCCN1C(=O)[C@@H](CC(=O)NCCCCc2ccccc2)C[C@@]2(C(=O)OC)C1=C[C@H](COCc1ccccc1)O[C@@H]2C	·	·	·	21	·	·	·
CCN1CCN(c2cc(C)c3cc(NC(=O)c4ccc(OC)c(OC)c4)ccc3n2)CC1	7	0	57*	-17	-63	29	·
O=C(N=c1nc2ccccn2s1)c1ccccc1	-94	-7	-191	-56	-324	-72	-304
Brc1ccc(-c2cn3ccccc3n2)s1	-31	2	-166	-47	-245	-102	·
Cc1ccc(NC(=O)C(=O)c2c[nH]c3ccccc23)cc1	-129	-5	-215	-27	-330	-124	-313
O=C(Nc1ccc(N2CCN(c3ccc(O)cc3)CC2)cc1)Oc1ccccc1	11	0	5	-15	-10	·	·
Cc1ccc(N=Nc2ccc(O)cc2)c(Br)c1	-158	-12	-117	-18	-316	·	-222
Cc1cc2cc3c(cc2nc1SCC(=O)N1CCCC1)OCCO3	-13	-3	-6	-7	3	·	·
C/C(=N\NC(=O)c1ccncc1)c1ccc(NC(=O)c2ccc(Cl)cc2)cc1	-16	-1	-152	-20	-165	-92	·
N#CC1(c2ccc(NC(=O)c3ccccc3F)cc2)CCCC1	-106	-9	-210	-53	-281	-166	-214
CC1(C)CCc2cc(-c3ccnc(=S)[nH]3)ccc2O1	-15	-2	-158	1	-266	-16	-175
COc1ccc2cc(CN(CC3CCCO3)C(=S)Nc3ccccc3)c(=O)[nH]c2c1 (stereo not given)	15	-5	50	20	6	9	·
SMILES	Gli-Sufu block	GalR3 antagonist	Jurkat NFkB inh	COUP-TFII inh	697 NFkB inh	Jurkat NFkB conf	697 NFkB conf
Cc1ccc(C(=O)NC(=S)Nc2ccc(NC(=O)c3cccc(Cl)c3)cc2)cc1	-49	-1	-26	6	-305	·	13
O=C(Cn1c(-c2cncs2)nc2ccccc21)NCc1cccs1	·	·	·	7	·	·	·
NC(=O)CC(NC(=O)Cc1ccc(Br)cc1)c1ccc(NC2CCCCCC2)c([N+](=O)[O-])c1 (stereo not given)	-15	-4	18	-13	8	·	·
c1cc(-c2cc3cc(N4CCOCC4)ccc3o2)cs1	-141	-4	-158	-40	-289	-84	-240
CC(C)(C)C(=O)/C(=C/c1ccncc1)n1cncn1	22	6	54*	26	37*	31	42*
O=C1c2ccccc2C(=O)C1c1ccnc2ccccc12	-37	-4	-34	-44	-262	·	-288
O=C(/C=C/Nc1ccc(F)cc1F)c1cccs1	-10	1	-168	-39	-364	-37	-197
CCn1c2ccccc2c2cc(Nc3cc(C)nc4ncnn34)ccc21	62*	6	65*	-98	-197	49*	·
CCN(Cc1ccccc1)c1ccc(/C=C(\C#N)c2ccccn2)cc1	11	0	-165	-37	-271	-90	-221
COc1ccc(-c2ccc3ccccc3n2)cc1	-120	2	-180	-42	-307	-122	-286
O=C(NC(=S)Nc1ccccn1)c1ccccc1	-89	-2	-150	-73	-156	26	·
NC(=S)NN=Cc1nccc2c(C(F)(F)C(F)(F)C(F)(F)F)cccc12	·	-5	·	28	·	·	·
CCN(CC)S(=O)(=O)c1ccc(OC)c(NC(=O)CC2CCCC2)c1	8	-10	-12	-6	8	·	·
NC(=O)c1ccccc1NC(=O)/C=C/c1ccc(Cl)cc1	-82	-5	-177	-44	-110	-73	·
O=C1c2ccccc2C(=O)N1c1cccnc1	6	0	53*	10	45*	12	-19
O=c1cc(-c2ccc(O)c(O)c2)oc2ccc3ccccc3c12	-53	-2	-67	-2	i	·	-366
O=C(OCc1cn(Cc2ccc(F)cc2)nn1)N1CCCC1	·	·	·	6	·	·	·
O=C(C1CCCN1S(=O)(=O)c1ccc(Br)s1)N1CCN(c2ccccc2)CC1 (stereo not given)	·	·	·	2	·	·	·
O=C(Nc1ccc2c(c1)Cc1ccccc1-2)c1ccccc1F	-85	2	-161	-50	-323	-139	-202
Cc1cc(C)cc(NC(=O)N2CCN(Cc3nc4ccccc4c(=O)[nH]3)CC2)c1	·	·	·	3	·	·	·
O=C1NC[C@H](c2ccccc2)OC(=O)[C@@H](Cc2ccc(F)cc2)C/C=C\C[C@H]1CC(=O)N(CCO)Cc1ccccc1	20	-9	31	8	40*	·	24*
Cc1oc(-c2cccc(Cl)c2)nc1CN(C)C1CCOC1 (stereo not given)	0	5	-8	-1	-12	·	·
CC(C)c1ccc(OC[C@@H](O)CN2CCC(C(O)(c3ccccc3)c3ccccc3)CC2)cc1	·	·	·	27	·	·	·
Clc1ccc(-c2cn3cc(Cl)ccc3n2)cc1	-111	-5	-104	-34	-312	·	-381
Brc1ccc(-c2nnc(-c3ccccc3Br)o2)cc1	-86	-1	-194	-38	-308	-95	-267
CCOC(=O)c1c(N)sc(C(=O)Nc2ccccc2F)c1C	-119	-2	-186	-61	-175	-146	·
N#CC(c1cccc(Cl)c1)c1ccc2c(C(F)(F)F)cc(C(F)(F)F)nc2n1 (stereo not given)	88*	-2	58*	-3	66*	59*	33*

High-throughput results: PubChem BioAssay, several laboratories
